From PubChem BioAssay
In the library only some 10% were active in any assay of this set; here they are far more common.
BAZ2B inh – inhibitors of human BAZ2B bromodomain; 4.4% of 360,000 active; AlphaScreen BAZ2B-H3K14Ac peptide displacement; Potency, µM (series often up to 114 µM), inactives show top-dose activity change, negative = inhibition, actives largely listed as inhibitors; further: potency means the concentration at half of the fitted maximal effect; on the % scale 0 is the no-effect control and ±100 the full control effect; nearly all actives have a fitted effect of over 60% in size
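Multi-concentration screen (max 110 uM) measuring displacement of acetylated histone H3 peptide from BAZ2B by AlphaScreen, using 50 nM protein, 50 nM peptide and 10 ug/mL streptavidin donor plus Ni-chelate acceptor beads.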
JMJD2A Tudor – JMJD2A Tudor domain (human) inhibition; O75164; AlphaScreen JMJD2A-Tudor / H3K4me3 peptide binding; Potency, µM (doses to about 114 µM), inactives show top-dose activity change, negative = inhibition, usual class: inhibitors; 4.4% of 390,000 active; further: potency means the concentration at half of the fitted maximal effect; on the % scale 0 is the no-effect control and ±100 the full control effect; nearly all actives have a fitted effect of over 50% in size
CtBP-E1A inh – inhibitors of CtBP/E1A interaction; 0.49% of 340,000 active; activity change, % (concentration not given with the values); AlphaScreen GST-E1A/His-CtBP binding, 1536-well; active compounds read low; in the data active means activity change below about -65%; inconclusive means mostly about -30% to -63%; further: on the % scale 0 is the no-effect control and ±100 the full control effect
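In 5 uL wells, 23 nL compound meets equimolar GST-E1A and His-CtBP (5X stock 125 nM each) for 2 h, 37 °C. Beads (5X, 50 ug/mL) then 1 h, 37 °C, dark.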
Six1-Eya2 blk – Six1/Eya2 interaction inhibition; 0.56% of 360,000 active; Q15475+O00167; AlphaScreen GST-Six1/His-Eya2 binding, biochemical; active compounds read low; AID 651725; activity change, % (concentration not given with the values); in the data active means activity change below about -65%; inconclusive means mostly about -30% to -63%; further: on the % scale 0 is the no-effect control and ±100 the full control effect
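Compounds are tested against tagged Six1 and Eya2 proteins bridged by glutathione donor and nickel acceptor beads; after a one-hour incubation at 37 °C without light, AlphaScreen emission is recorded.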
G9a inh – blocks human histone lysine methyltransferase G9a | Q96KQ7 | 8.8% of 350,000 active | AID 504332 | Potency, µM (doses to about 102 µM), for the others: at the top dose activity, negative = inhibition, hits mostly inhibitors | G9a H3K9 monomethylation, AlphaScreen, 2 h; further: potency means the concentration at half of the fitted maximal effect; on the % scale 0 is the no-effect control and ±100 the full control effect; nearly all actives have a fitted effect of over 75% in size
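Step 1: enzyme (final 20 nM) with compound, 15 min RT. Step 2: substrate peptide 500 nM and SAM 20 uM, 2 h RT. Step 3: anti-H3K9me1 antibody and AlphaScreen beads, 10 min, then plate read.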
HP1b chromo inh – inhibitors of HP1-beta chromodomain binding to methylated histone tails; AID 540317; Potency, µM (series often up to 114 µM), inactives show at the top dose activity change, negative = inhibition, usual class: inhibitors; 0.56% of 390,000 active; AlphaScreen HP1-beta / biotin-H3K9me3 peptide binding; P83916; further: potency means the concentration at half of the fitted maximal effect; nearly all actives have a fitted effect of over 70% in size
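AlphaScreen: HP1-beta (50 nM) preformed 30 min with biotin-H3(1-18)K9me3 peptide (50 nM) in PBS pH 7.4, 0.01% Tween-20. Compound added for 30 min at RT, then streptavidin donor/nickel chelate acceptor beads (10 ug/mL) for 30 min.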
Numbers without * were called inactive; ? = inconclusive; . = not tested or not shown; ! = not confirmed by another sample; [ ] = remark or other dose. Unless noted, the call rests on the fitted dose curve; in most records, active means well fitted inhibition curve with a large enough effect; inconclusive means small, poorly fitted or top-dose-only effect; inactive means no such curve, though single readings can be large or run the other way.

SMILES | BAZ2B inh | JMJD2A Tudor | CtBP-E1A inh | Six1-Eya2 blk | G9a inh | HP1b chromo inh
Cc1cc(O)c(C=Nc2ccc(N3CCOCC3)cc2)c(C)c1Cl | ? | -16% | 0 | -1 | 8.9µM* | 0%
Cc1cc(C)c(C(=O)CSc2nnc(N)s2)cc1C | -12% | -9%[11.4 µM] | 1 | 1 | ? | 3%
O=C(Nc1ccc(N2CCOCC2)cc1N1CCOCC1)c1ccco1 | 2% | 56µM* | 2 | -2 | ? | ?
Cc1ccccc1/C=N/N1C(=O)CSC1=S | -27% | ? | . | -23 | ? | -5%
Clc1ccc(N2CCN(c3ncnc4c3nc3n4CCCC3)CC2)cc1 | -3% | -10% | . | . | -28%[59 µM] | 8%
C#CCOCCOCCOCCNc1nc(N2CCN(C(=O)[C@H](CCCCN)n3cc([C@@H](N)C(C)CC)nn3)CC2)nc(N2CCN(C(=O)[C@H](Cc3cc4ccccc4[nH]3)n3cc([C@@H](N)C(C)CC)nn3)CC2)n1 (some centres undefined) | . | 50µM* | -7 | -4 | . | -19%
CCCCOc1ccc(C2/C(=C(/O)c3ccc4c(c3)CC(C)O4)C(=O)C(=O)N2CCCN2CCOCC2)cc1OC (centres undefined) | -20% | ? | 3 | 1 | 56µM* | 11%
Cc1cc(C)c2nc(NNC(=O)c3ccc(S(=O)(=O)N4CC(C)CC(C)C4)cc3)sc2c1 (centres undefined) | 10µM* | 16µM* | -12 | 1 | 28µM* | -12%
CSc1ccccc1CNc1nc(NCC2CC2)nc2ccsc12 | . | . | -14 | -17 | . | .
O=C(COc1ccc(F)cc1)Nc1ccccc1C(=O)OCc1cc(=O)n2ccsc2n1 | ? | -25% | . | . | -23%[59 µM] | 56%
CCn1c(/C=C/N(C(C)=O)c2ccccc2)[n+](CC)c2ccc(Cl)cc21 | ? | -10% | -4 | -5 | 79µM* | 10%
Cc1cc2c(s1)c1cnn(Cc3cc(F)cc(F)c3)c(=O)c1n2C | . | -9% | . | . | . | .
O=C(/C=C/[C@H]1O[C@@H](n2ccc(=O)[nH]c2=O)[C@H](O)[C@@H]1O)NCc1ccccc1 | . | . | -7 | 12 | . | .
Cc1ccc(/C(O)=C2\C(=O)C(=O)N(Cc3cccnc3)C2c2ccccc2[N+](=O)[O-])cc1 (centres undefined) | -22% | -27% | -1 | -17 | 56µM* | 3%
NS(=O)(=O)c1ccc(CCNC(=O)CSc2nc3ccsc3c(=O)n2C2CC2)cc1 | 15% | 1% | 2 | 0 | 71µM* | 43%
CC(=O)c1c(C)[nH]c(C(=O)NNC(=O)c2ccc(C)cc2)c1C | . | -13% | 3 | 3 | . | 28%
COc1ccccc1NC(=S)NNC(=O)c1nn(C)c(C)c1Br | -2% | -20% | -5 | ? | 11µM* | -2%
Cc1cc(C(=O)N2CCC2(C)C(=O)O)nn1C(C)(C)C (centres undefined) | . | . | 5 | 9 | . | .
COc1ccc(CNC(=O)c2cnc(N3CCCC3)nc2C)cc1 | -4% | 0% | . | . | 34%[59 µM] | 23%
CC(C)(C)c1ccc(-c2csc(NC(=O)CN3C(=O)NC4(CCCCC4)C3=O)n2)cc1 | -5% | -6% | 1 | -1 | 39%[12.7 µM] | 22%
Cc1ccn2cc(-c3ccc(NC(=O)c4ccco4)cc3)nc2c1 | -2% | -21% | -3 | -2 | 17%[59 µM] | 10%
Nc1nc2c(s1)CCc1ccccc1-2 | ? | ? | 6 | -11 | 10µM* | -31%
CCCCOc1ccc(C(=O)NCC2(N3CCN(C)CC3)CCCCC2)cc1 | -12% | -16% | . | . | -38%[59 µM] | 23%
CC1=CC(=Nc2c(C)n(C)n(-c3ccccc3)c2=O)C=CC1=O | 45µM* | . | . | . | 10µM* | .
CCOc1ccc(CNc2ccc(N3CCN(Cc4ccccc4)CC3)cc2)cc1 | 8.9µM* | 8.9µM* | ? | ? | . | ?
SMILES | BAZ2B inh | JMJD2A Tudor | CtBP-E1A inh | Six1-Eya2 blk | G9a inh | HP1b chromo inh
CN(C)c1ccc(C(CNS(=O)(=O)c2ccc(Cl)cc2)N2CCCC2)cc1 (centres undefined) | 32µM* | 50µM* | . | . | ? | ?
COc1ccc(CCNC(=O)CSCc2ccc([N+](=O)[O-])cc2)cc1 | 1% | -11% | 6 | 0 | 27%[59 µM] | 28%
CCN(CC)S(=O)(=O)c1cc(NC(=O)CNc2cccc(S(=O)(=O)N3CCCC3)c2)ccc1C | 0% | -30% | -8 | -6 | ? | 8%
CC[n+]1c(C)sc2cc(C)ccc21 | -38% | 1% | -1 | 1 | ? | 59%
O=C(/C=C/c1ccco1)NCC(=O)N/N=C/c1ccc([N+](=O)[O-])cc1 | ? | 14µM* | . | -15 | ? | ?
COc1ccc(/C=N/NC(=O)CCN2CCN(c3ccccc3)CC2)c(OC)c1OC | 8% | -18% | -4 | -17 | 6% | 19%
O=S(=O)(Nc1ncccn1)c1ccc(NC(=S)NCc2ccco2)cc1 | -19% | -26%[57.1 µM] | 0 | -4 | ? | 19%
COc1ccc(CNC(=O)c2c([S-])n(-c3ccc(C)cc3)c3cccc[n+]23)cc1 | . | 3.2µM* | -11 | 0 | 4µM* | 12%
Cc1c(C(=O)OCC2CCCO2)[nH]c2c1C(=O)CC(c1ccco1)C2 (centres undefined) | 22µM* | ? | 4 | -24 | 18µM* | ?
O=C(Nc1nc2n(n1)C(c1ccc(F)cc1)C=C(c1ccccc1)N2)c1cccc([N+](=O)[O-])c1 (centres undefined) | -11% | 1% | . | . | -42%[59 µM] | 48%
CC(C)(C)OC(=O)NN1CC(=O)N2Cc3ccccc3C[C@@H]2C1=O | -2% | 3% | 0 | 46 | -7% | 46%
Fc1ccc2[nH]c3c(N4CCN(c5ccccc5)CC4)ncnc3c2c1 | 40µM* | ? | ? | ? | ? | -10%
COc1ccccc1CNC(=O)c1ccc2c(c1)CCN2S(=O)(=O)c1ccc(Cl)cc1 | -2% | -21% | . | . | 8%[59 µM] | 34%
CCN(C(=O)COC(=O)CCC(=O)c1cccs1)c1c(N)n(Cc2ccccc2)c(=O)[nH]c1=O | 10% | -10% | -2 | 8 | -8% | 6%
COCCN(C(=O)CSc1nn(-c2ccc(F)cc2)c(=S)s1)c1c(N)n(CC(C)C)c(=O)[nH]c1=O | 9% | -12% | -6 | 5 | 8.9µM* | 21%
O=C(CCS(=O)(=O)Cc1ccccc1)N1CCN(Cc2ccccc2)CC1 | 11% | -10% | 6 | 6 | 50µM* | 17%
CCOC(=O)c1c(NC(C)=O)sc2c(OC)c(Br)ccc12 | 10% | -9% | 57 | 0 | ? | 30%
COc1ccc(NC(=O)c2cc([N+](=O)[O-])ccc2NC(=O)CNCc2ccccn2)c(OC)c1 | ? | 79µM* | -17 | ? | 28µM* | -1%
Cc1ccccc1C(=O)NCC(=O)OC(C(=O)Nc1cc(C(F)(F)F)ccc1Cl)c1ccccc1 (centres undefined) | . | -18% | . | . | . | .
CC1CC(C)CN(CCOc2cccc(Cl)c2Cl)C1 (centres undefined) | ? | 79µM* | 6 | 2 | 13µM* | ?
Cc1ccc2oc(C(=O)Nc3nc(-c4ccc(F)cc4)ns3)c(C)c2c1 | -7% | -12% | . | . | -3%[59 µM] | 31%
